Data on 40 compounds can be found in PubChem BioAssay (NCI).

The structures appear in SMILES notation. About 83,000 compounds went through this panel and 20% of them were active in at least one assay; those are over-represented in the sample as a whole.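 Testing used 96-well plates and a 48-hour single-concentration exposure. Example: -40 means 40% of the starting cells died.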 Unmarked numbers belong to inactive results. Active and inactive are the calls of the source.

For this assay, the system named is COLO 205 colon. The experiment in a line: NCI-60 one-dose screen, 48 h (100 = growth as untreated, 0 = no growth, -100 = all killed). The following applies: 10 µM. On the procedure:
Cells are grown in 96 well plates and exposed to the test compound for 48 hours. Compounds are tested at a single concentration, which is 10^-5 M for most compounds. The reported endpoint is percent growth (GI% or GIPRCNT), where numbers from 0 - 100% represent growth inhibition, and numbers from -100% - 0 represent cell death. For example, a value of 40 represents 60% growth inhibition. A value of 0 means no net growth occurred over the course of the experiment. A value of -40 indicates 40% of cells at the beginning of the experiment died by the end of the experiment. A value of -100 means all cells are dead at the end of the experiment.
NCI-60 Human Tumor Cell Lines Screen was performed using the standard one-dose NCI protocol, which is described in more detail at https://dtp.cancer.gov/discovery_development/nci-60/default.htm.
Compounds with GIPRCNT values below 10 were considered active. Activity score was based on GIPRCNT using the following formula: […]
Score is 0 for GIPRCNT values of 100 or above, 50 for GIPRCNT values of 0, and 100 for GIPRCNT values of -100.
As for `COc1ccc(-c2ccc(OC)c(OC)c2OC)cc1`, the growth is -13.5% (active).
For the compound `CNC(=O)O/N=C(/C)c1ccc(Cl)cc1`, the growth was 107%.
In the case of `COC[CH2][Hg][C]#[C][Hg][CH2]COC`, the growth is 100%.
As to `OB([O][Hg][c]1ccccc1)[O][Hg][c]1ccccc1`, the growth is -100% (active).
The result for `CC(=O)[O][Hg][c]1nc2c(c(=O)n(C)c(=O)n2C)n1C` reads 113%; that for `O=C(/C=C/c1ccccc1)N[C@@H](CO)Cc1cnc[nH]1`, 104%; that for `NC(=O)SCC(=O)Nc1ccc([As](=O)(O)O)cc1`, 75.6%.
Regarding `S=P(Nc1ccccc1)(Nc1ccccc1)c1ccccc1`, the growth is 146%.
Turning to `Cc1ccc(C[As+](c2ccccc2)(c2ccccc2)c2ccccc2)cc1`, the growth was -55.7% (active).
Regarding `Nc1cccc(CC(=O)Nc2ccc(S(=O)(=O)F)cc2)c1`, the growth is 95.8%.
Under `NC(=O)OCC(CO)(c1ccccc1)c1ccccc1` stands 105%.
As for `CNc1ccc(C(=O)CC(O)CCC(C)C2OC(=O)CC(O)CC(=O)CC(O)CC(O)CC(O)CC(O)CC3(O)CC(O)C(C(=O)OC)C(CC(O[C@@H]4O[C@H](C)[C@@H](O)[C@H](N)[C@@H]4O)/C=C/C=C/C=C/C=C/C=C/C=C/C=C/C2C)O3)cc1` (stereo not given in full), the growth was 2.91% (active).
On to `N#Cc1ncc(/N=C/c2ccc(N(CCCl)CCCl)cc2)s1`, for which the growth is 99.4%.
Under `CNC(=O)Oc1cccc(N(C)C)c1` stands 108%.
Regarding `CC(=O)O[C@H]1CCC2C3CCC4=C/C(=N/O)CCC4(C)C3CCC21C` (stereo not given in full), the growth is 107%.
Under `[N-]=[N+]=NC(C(=O)O)c1ccccc1` (stereo not given) stands 104%; under `C=CC(=O)NC(O)C(Cl)(Cl)Cl` (stereo not given), 111%; under `ClCCN(CCCl)c1nc(Cl)c(C2CC(c3ccccc3)=NN2c2ccccc2)s1` (stereo not given), 95.3%.
The result for `CC(C)C1c2ccc(O)cc2Oc2nc(N)c(C#N)c(N)c21` (stereo not given) reads 109%; that for `O=[N+]([O-])c1cccc([As]=[As]c2cccc([N+](=O)[O-])c2)c1` (stereo not given), -81.2% (active).
As to `Nc1c(Br)cc([N+](=O)[O-])cc1[N+](=O)[O-]`, the growth was 116%.
Under `O=[N+]([O-])c1cc([N+](=O)[O-])c(Cl)c(Cl)c1Cl` stands -82.7% (active); under `C=CCc1ccc(OC(=O)Cc2ccccc2)c(OC)c1`, 103%; under `CC[CH2][Pb]([CH2]CC)([CH2]CC)[O]C(=O)C(F)(F)F`, -72.5% (active).
Turning to `CN1C(=O)NC(=O)C(N=Nc2ccc(Cl)cc2)C1=O` (stereo not given), the growth is 137%.
`CCC[CH2][Sn]1([CH2]CCC)[O]C(=O)c2cccc([N+](=O)[O-])c2C(=O)[O]1`: the growth is -97.1% (active).
Under `O=C(CCF)c1ccc(O)cc1` stands 105%.
As for `O=[N+]([O-])c1ccc2cnn(CSP(=S)(c3ccccc3)c3ccccc3)c2c1`, the growth is 101%.
For `CCC(C)(C)O`, the growth was 110%.
In the case of `CCOC(=O)C1(c2ccccc2)CCN(CC(=O)c2ccc(NC(C)=O)cc2)CC1`, the growth was 103%.
As for `CC1=C(SCCC(=O)OCC(=O)NCCC[Te]c2ccccc2)C(=O)c2ccccc2C1=O`, the growth is 47.6%.
For the compound `c1cnc2c(c1)ccc1ncccc12`, the growth was 110%.
Under `Nc1ncnc2c1c(C(=O)NO)cn2C1OC(CO)C(O)C1O` (stereo not given) stands -36.1% (active).
Turning to `Nc1ccc(N)c2c1Oc1ccccc1O2`, the growth was 106%.
Regarding `CC(C)(O)/C=C/C(=O)[C@](C)(O)[C@H]1[C@H](O)C[C@@]2(C)[C@@H]3CC=C4[C@@H](C=C(O)C(=O)C4(C)C)[C@]3(C)C(=O)C[C@]12C`, the growth was -52.3% (active).
Regarding `CC(=O)Nc1ccc(C=C2C(=O)NC(=O)NC2=O)cc1`, the growth is 106%.
`Nc1c(Br)cc2c3c(cccc13)-c1ccccc1-2`: the growth was 88.2%.
Consider `CCOC(=O)c1cnc(SCc2ccc(Cl)c(Cl)c2)nc1N1CC1`, for which the growth is 67.8%.
In the case of `CCCC(C)(C)c1ccc2c(c1)OC(C)(C)[C@@H]1CC=C(C)C[C@@H]21`, the growth was 107%.
With `C[C@]12CCC(=O)CC1CC[C@@H]1C2CC[C@@]2(C)C1CC[C@@H]2OC(=O)CC[Se][Se]CCC(=O)O[C@H]1CCC2[C@@H]3CCC4CC(=O)CC[C@]4(C)C3CC[C@@]21C` (stereo not given in full), the growth was 122%.
